Here are results for 38 compounds from PubChem BioAssay (Tox21).

Each structure is given as a SMILES string. Inconclusive results are not listed. Where a call stands in place of a potency, no number is given. Calls of active or inactive are those of the source. Calls come from the whole dose curve; as a rule, active = well fitted curve in the direction sought with a large enough effect in the repeat runs; inconclusive = weak or mixed curves; inactive = no such curve, though single readings can be large; an effect the other way counts as inactive or inconclusive.
Potency is the fitted concentration of half-maximal effect.

A short description of the first test: Human pregnane X receptor (PXR) small molecule agonists, qHTS cell viability counter screen (AID 1346977). Note: nearly all actives have a fitted effect of over 50% in size. The note with it: PXR-Luc HepG2 viability, CellTiter-Fluor, 24 h; series mostly up to 92.4 µM. A digest of the protocol: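 After a 5hr pre-incubation, PXR-Luc HepG2 cells received compounds plus positive control in DMSO and were kept 24hr at 37C. Cell viability was quantified by fluorescence from CellTiter-Fluor added for the final hour.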
For orientation: Quantitative high-throughput screening tests each substance at several concentrations.
In the case of `C[C@@H]1C[C@H]2[C@@H]3CCC4=CC(=O)C=C[C@]4(C)[C@@]3(F)[C@@H](O)C[C@]2(C)[C@@]1(O)C(=O)COP(=O)(O)O`, the Potency entry was “inactive”.

For the compound `O=C(O)CN1C(=O)c2cccc3cccc(c23)C1=O`, the Potency result is “inactive”.

Consider `CCOC(=O)c1c(N)sc2c1CCN(Cc1ccccc1)C2`, for which the Potency result was “inactive”.

`CC[C@@H](CO)NCCN[C@@H](CC)CO`: the Potency result is “inactive”.

With `CCOC(=O)c1ccc(NC(=O)CN2CCCCC2)cc1`, the Potency entry is “inactive”.

Turning to `CC(=O)OCC(C)C`, the Potency result is “inactive”.

As to `Cc1cn([C@H]2C[C@H](F)[C@@H](CO)O2)c(=O)[nH]c1=O`, the Potency entry was “inactive”.

Consider `O=S(=O)(O)CO`, for which the Potency result was “inactive”.

Regarding `COC(=O)Nc1nc2ccc(C(=O)C3CC3)cc2[nH]1`, the Potency entry was “inactive”.

In the case of `CCCCCCCCCCCSCC(=O)O`, the Potency entry was “inactive”.

On to `CC(C)C(O)C(C)(C)CO` (centres undefined), for which the Potency result is “inactive”.

Take `Nc1nc(-c2ccc([N+](=O)[O-])cc2)cs1`: the Potency entry is “inactive”.

Consider `CC(CCc1ccc(O)cc1)NCCc1ccc(O)c(O)c1` (centres undefined), for which the Potency entry was “inactive”.

In the case of `COc1cc(NC(C)CCCN)c2ncccc2c1` (centres undefined), the Potency was 29.8 µM (active).

For the compound `CC(C)OC(=O)c1ccccc1C(=O)OC(C)C`, the Potency entry is “inactive”.

As for `Cc1ccccc1S(N)(=O)=O`, the Potency entry is “inactive”.

As for `COc1cc(S(=O)(=O)Nc2ccccc2)c(OC)cc1N`, the Potency entry was “inactive”.

As for `COC1CCC=CO1` (centres undefined), the Potency entry was “inactive”.

With `O=C1NC(=O)c2cccc3cccc1c23`, the Potency entry was “inactive”.

Take `c1ccc2sc(SSc3nc4ccccc4s3)nc2c1`: the activity change, negative = cytotoxicity is 14.6% [at 19 µM] (inactive).

As for `NC(=O)c1ccccc1[N+](=O)[O-]`, the Potency entry is “inactive”.

As for `O=C1OC(=O)c2c(Br)c(Br)c(Br)c(Br)c21`, the Potency result is “inactive”.

Take `CCCCCC`: the Potency entry is “inactive”.

For `CC[C@H]1OC(=O)[C@H](C)[C@@H](O[C@H]2C[C@@](C)(OC)[C@@H](O)[C@H](C)O2)[C@H](C)[C@@H](O[C@@H]2O[C@H](C)C[C@H](N(C)C)[C@H]2O)[C@](C)(O)C[C@@H](C)CN(C)[C@H](C)[C@@H](O)[C@]1(C)O`, the Potency is 18.1 µM (active).

Turning to `Cc1ccc(Nc2c(F)cccc2Cl)c(CC(=O)O)c1`, the Potency entry was “inactive”.

As for `c1ccc(CCCc2ccncc2)cc1`, the Potency entry was “inactive”.

`CC(C)c1ccc(C(=O)N=C(N)N)cc1S(C)(=O)=O`: the Potency result was “inactive”.

For `Cc1ccc2c(c1[N+](=O)[O-])C(=O)c1ccccc1C2=O`, the Potency is 3.78 µM (active).

As for `O=c1[nH]c2cc(C(F)(F)F)c(N3CCOCC3)cc2n(CP(=O)(O)O)c1=O`, the Potency result is “inactive”.

On to `C1CCCCC1`, for which the Potency entry was “inactive”.

Consider `C1=CCC2CC=CC2C1` (centres undefined), for which the Potency result is “inactive”.

As to `CN1CCCN(C(c2ccccc2)c2ccc(Cl)cc2)CC1` (centres undefined), the Potency was 13.3 µM (active).

With `CC(CN(CCN(CC(C)OCCO)CC(C)OCCO)CC(C)OCCO)OCCO` (centres undefined), the Potency entry was “inactive”.

Another test in a line: Caspase-3/7 induction in HepG2 cells by small molecules, qHTS assay (AID 1346978). Note: nearly all actives have a fitted effect of over 15% in size. Conditions: HepG2 caspase-3/7 activation, Caspase-Glo luminescence, 17 h; series mostly up to 92.4 µM. A digest of the protocol:
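Caspase-3/7 induction was measured by Caspase-Glo 3/7 luminescence (30 min, room temperature) after a 17 hr compound exposure of wild-type HepG2 cells seeded at 2,000 per well and pre-incubated 5 hr.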
In the case of `CCN(CC)C(=O)/C(C#N)=C/c1cc(O)c(O)c([N+](=O)[O-])c1`, the Potency entry is “inactive”.

Turning to `C[C@@H]1C[C@H]2[C@@H]3CCC4=CC(=O)C=C[C@]4(C)[C@@]3(F)[C@@H](O)C[C@]2(C)[C@@]1(O)C(=O)COP(=O)(O)O`, the Potency result was “inactive”.

`O=C(O)CN1C(=O)c2cccc3cccc(c23)C1=O`: the Potency entry is “inactive”.

As to `CCOC(=O)c1c(N)sc2c1CCN(Cc1ccccc1)C2`, the Potency entry was “inactive”.

Turning to `CC[C@@H](CO)NCCN[C@@H](CC)CO`, the Potency entry was “inactive”.

As to `CCOC(=O)c1ccc(NC(=O)CN2CCCCC2)cc1`, the Potency result is “inactive”.

With `CC(=O)OCC(C)C`, the Potency entry was “inactive”.

Consider `Cc1cn([C@H]2C[C@H](F)[C@@H](CO)O2)c(=O)[nH]c1=O`, for which the Potency entry was “inactive”.

Take `O=S(=O)(O)CO`: the Potency result was “inactive”.

For the compound `COC(=O)Nc1nc2ccc(C(=O)C3CC3)cc2[nH]1`, the Potency result was “inactive”.

For the compound `CCCCCCCCCCCSCC(=O)O`, the Potency entry is “inactive”.

Consider `CC(C)C(O)C(C)(C)CO` (centres undefined), for which the Potency entry was “inactive”.

For the compound `Nc1nc(-c2ccc([N+](=O)[O-])cc2)cs1`, the Potency result was “inactive”.

With `CC(CCc1ccc(O)cc1)NCCc1ccc(O)c(O)c1` (centres undefined), the Potency result was “inactive”.

For `COc1cc(NC(C)CCCN)c2ncccc2c1` (centres undefined), the Potency result was “inactive”.

Turning to `CC(C)OC(=O)c1ccccc1C(=O)OC(C)C`, the Potency result was “inactive”.

Regarding `Cc1ccccc1S(N)(=O)=O`, the Potency result was “inactive”.

With `COc1cc(S(=O)(=O)Nc2ccccc2)c(OC)cc1N`, the Potency entry was “inactive”.

In the case of `COC1CCC=CO1` (centres undefined), the Potency entry is “inactive”.

Regarding `O=C1NC(=O)c2cccc3cccc1c23`, the Potency result is “inactive”.

`c1ccc2sc(SSc3nc4ccccc4s3)nc2c1`: the caspase activation was 1.15% [at 19 µM] (inactive).

For the compound `NC(=O)c1ccccc1[N+](=O)[O-]`, the Potency result was “inactive”.

Consider `COc1cc(NCc2ccc3nc(N)nc(N)c3c2C)cc(OC)c1OC`, for which the Potency result is “inactive”.

Turning to `CCCCCC`, the Potency result was “inactive”.

On to `CC[C@H]1OC(=O)[C@H](C)[C@@H](O[C@H]2C[C@@](C)(OC)[C@@H](O)[C@H](C)O2)[C@H](C)[C@@H](O[C@@H]2O[C@H](C)C[C@H](N(C)C)[C@H]2O)[C@](C)(O)C[C@@H](C)CN(C)[C@H](C)[C@@H](O)[C@]1(C)O`, for which the Potency entry was “inactive”.

Consider `Cc1ccc(Nc2c(F)cccc2Cl)c(CC(=O)O)c1`, for which the Potency result was “inactive”.

Regarding `c1ccc(CCCc2ccncc2)cc1`, the Potency result is “inactive”.

Consider `CC(C)c1ccc(C(=O)N=C(N)N)cc1S(C)(=O)=O`, for which the Potency result is “inactive”.

On to `COC(=O)C1=C(C)NC(C)=C(C(=O)OC(C)(C)CN(C)CCC(c2ccccc2)c2ccccc2)C1c1cccc([N+](=O)[O-])c1` (centres undefined), for which the Potency entry was “inactive”.

As to `Cc1ccc2c(c1[N+](=O)[O-])C(=O)c1ccccc1C2=O`, the Potency is 5.99 µM (active).

In the case of `O=c1[nH]c2cc(C(F)(F)F)c(N3CCOCC3)cc2n(CP(=O)(O)O)c1=O`, the Potency entry was “inactive”.

With `Cc1ccc2c(c1)CCCN2`, the Potency result is “inactive”.

For `COc1ccc(N)c([N+](=O)[O-])c1`, the Potency entry was “inactive”.

On to `C1CCCCC1`, for which the Potency result is “inactive”.

For the compound `C1=CCC2CC=CC2C1` (centres undefined), the Potency result was “inactive”.

Regarding `CC(CN(CCN(CC(C)OCCO)CC(C)OCCO)CC(C)OCCO)OCCO` (centres undefined), the Potency entry is “inactive”.
